Source: the supplement of paper PMC10849652
The full data set covers some 8,800 targets. This sample favours those with a hit. About 0.5% of all pairs of compound and target were hits.

Columns and labels:
Test in all cases: log2 fold change, soluble protein after heating vs DMSO (PISA); higher = thermal stabilisation; K562 lysate, 10 uM; active = over 0.2 and 3.5 SD of the protein, either way, in both replicates (recomputed)
alvocidib = compound: CN1CC[C@H](c2c(O)cc(O)c3c(=O)cc(-c4ccccc4Cl)oc23)[C@H](O)C1 [alvocidib]
Outline: (§1)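 Values give the log-two fold change in thermal stability against solvent controls, from duplicates. Crude K562 extract at 1 mg/mL protein, made by dounce homogenisation in PBS pH 7.4 with 1 mM MgCl2, was treated with 10 μM compound for 30 min. After 3 min heating across 48°C-58°C, aliquots were pooled, adjusted to 0.5% NP-40 at 4°C and centrifuged at 21,000xg for 90 min. The supernatant was measured by TMTpro 16plex LC-MS/MS with channel sums equalised.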

defactinib = compound: CNC(=O)c1ccc(Nc2ncc(C(F)(F)F)c(NCc3nccnc3N(C)S(C)(=O)=O)n2)cc1 [defactinib]
Outline: as §1

encorafenib = compound: COC(=O)N[C@@H](C)CNc1nccc(-c2cn(C(C)C)nc2-c2cc(Cl)cc(NS(C)(=O)=O)c2F)n1 [encorafenib]
Outline: as §1

[1] = compound: COC(=O)[C@H](CCSC)NC(=O)C1=C(C=C(C=C1)NC[C@H](CS)N)C2=CC=CC=C2
Outline: as §1

alisertib = compound: COc1cc(Nc2ncc3c(n2)-c2ccc(Cl)cc2C(c2c(F)cccc2OC)=NC3)ccc1C(=O)O [alisertib]
Outline: as §1

[2] = compound: COc1cc2nc(-c3cc(F)ccc3O)nc(N[C@@H]3CNC[C@H]3C(C)(C)O)c2cc1OC
Outline: as §1

gefitinib = compound: COc1cc2ncnc(Nc3ccc(F)c(Cl)c3)c2cc1OCCCN1CCOCC1 [gefitinib]
Outline: as §1

lapatinib = compound: CS(=O)(=O)CCNCc1ccc(-c2ccc3ncnc(Nc4ccc(OCc5cccc(F)c5)c(Cl)c4)c3c2)o1 [lapatinib]
Outline: as §1

pictilisib = compound: CS(=O)(=O)N1CCN(Cc2cc3nc(-c4cccc5[nH]ncc45)nc(N4CCOCC4)c3s2)CC1 [pictilisib]
Outline: as §1

crizotinib = compound: C[C@@H](Oc1cc(-c2cnn(C3CCNCC3)c2)cnc1N)c1c(Cl)ccc(F)c1Cl [crizotinib]
Outline: as §1

[3] = compound: C[C@H](C1=CC=C(C=C1)C(=O)NC2=C3C=CNC3=NC=C2)N
Outline: as §1

gandotinib = compound: Cc1cc(Nc2cc(CN3CCOCC3)c3nc(C)c(Cc4ccc(Cl)cc4F)n3n2)n[nH]1 [gandotinib]
Outline: as §1

tozasertib = compound: Cc1cc(Nc2cc(N3CCN(C)CC3)nc(Sc3ccc(NC(=O)C4CC4)cc3)n2)n[nH]1 [tozasertib]
Outline: as §1

doramapimod = compound: Cc1ccc(-n2nc(C(C)(C)C)cc2NC(=O)Nc2ccc(OCCN3CCOCC3)c3ccccc23)cc1 [doramapimod]
Outline: as §1

bafetinib = compound: Cc1ccc(NC(=O)c2ccc(CN3CC[C@H](N(C)C)C3)c(C(F)(F)F)c2)cc1Nc1nccc(-c2cncnc2)n1 [bafetinib]
Outline: as §1

[4] = compound: Cc1cccc(CC(=O)N2CCc3c2ccc(-c2cn(C)c4ncnc(N)c24)c3F)n1
Outline: as §1

Tubastatin A = compound: CN1CCc2c(c3ccccc3n2Cc2ccc(C(=O)NO)cc2)C1 [Tubastatin A]
Outline: as §1

[5] = compound: CNC(=O)C1=CC=CC=C1NC2=NC(=NC=C2Cl)NC3=C(C=C(C=C3)N4CCOCC4)OC
Outline: as §1

[6] = compound: CNc1nc(-c2ccc3c(N)n[nH]c3c2)cc(N2C[C@@H](C(=O)NC3CCCCC3)CC[C@H]2C)n1
Outline: as §1

duvelisib = compound: C[C@H](Nc1ncnc2nc[nH]c12)c1cc2cccc(Cl)c2c(=O)n1-c1ccccc1 [duvelisib]
Outline: as §1

Measured: log2 fold change

MYLK (UniProt Q15746)
inactive: alvocidib 0.097 | defactinib 0.128 | encorafenib 0.154 | [1] -0.008 | alisertib -0.001 | [2] -0.109 | gefitinib 0.071 | lapatinib -0.006 | pictilisib 0.015 | crizotinib 0.082 | [3] -0.181 | gandotinib 0.033 | tozasertib 0.114 | [4] -0.047
active: doramapimod 0.611 | bafetinib 0.712

NUB1 (UniProt H7C5N1)
inactive: Tubastatin A 0.209

MT-ATP8 (UniProt P03928)
UniProt P03928, sequence (P03928 whole entry, looked up): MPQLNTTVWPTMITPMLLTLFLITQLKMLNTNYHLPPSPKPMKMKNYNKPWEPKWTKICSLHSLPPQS
inactive: alvocidib 0.044 | Tubastatin A 0.072 | [5] 0.08 | defactinib 0.017 | encorafenib -0.071 | [1] -0.139 | alisertib -0.017 | [2] -0.078 | gefitinib -0.081 | lapatinib 0.024 | pictilisib -0.002 | crizotinib -0.121 | gandotinib -0.054 | tozasertib -0.078 | doramapimod 0.011 | bafetinib -0.087 | [4] -0.107
active: [3] 0.402

MXRA7 (UniProt P84157)
UniProt P84157, sequence (P84157 whole entry, looked up): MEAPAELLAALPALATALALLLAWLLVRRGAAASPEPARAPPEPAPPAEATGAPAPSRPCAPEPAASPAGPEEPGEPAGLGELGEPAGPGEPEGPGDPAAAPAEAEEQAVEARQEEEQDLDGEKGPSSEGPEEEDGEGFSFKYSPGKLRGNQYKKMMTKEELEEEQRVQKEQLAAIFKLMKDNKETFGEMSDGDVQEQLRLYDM
inactive: alvocidib -0.002 | Tubastatin A -0.056 | [5] -0.052 | defactinib -0.239 | [6] 0.131 | encorafenib 0.051 | [1] -0.028 | alisertib -0.19 | [2] -0.009 | gefitinib 0.177 | lapatinib -0.039 | crizotinib 0.103 | [3] -0.149 | duvelisib 0.056 | gandotinib -0.008 | tozasertib -0.05 | doramapimod 0.041 | [4] 0.096

NUB1 isoform 2 (UniProt Q9Y5A7)
inactive: crizotinib 0.015 | doramapimod 0.063

NPLOC4 (UniProt I3L3I1)
inactive: [6] 0.799 | encorafenib 0.014 | [1] -0.143 | pictilisib 0.145 | crizotinib -0.53 | duvelisib 0.038 | tozasertib -0.216 | doramapimod -0.002 | bafetinib -0.214

NDUFAF5 (UniProt Q5TEU4)
active: duvelisib -0.286
inactive: alvocidib -0.004 | Tubastatin A 0.12 | [5] -0.068 | defactinib -0.047 | [6] 0.175 | encorafenib 0.18 | [1] -0.065 | [2] -0.033 | lapatinib 0.002 | pictilisib -0.02 | crizotinib -0.044 | [3] -0.212 | gandotinib 0.026 | tozasertib 0.068 | doramapimod 0.129 | bafetinib -0.019 | [4] -0.061

PAGE2B (UniProt Q5JRK9)
UniProt Q5JRK9, sequence (Q5JRK9 whole entry, looked up): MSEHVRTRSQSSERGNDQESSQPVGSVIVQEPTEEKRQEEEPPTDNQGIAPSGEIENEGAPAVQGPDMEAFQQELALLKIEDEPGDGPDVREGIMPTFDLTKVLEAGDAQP
inactive: alvocidib 0.059 | Tubastatin A 0.175 | [5] 0.097 | defactinib 0.253 | [6] 0.072 | encorafenib 0.089 | [1] -0.001 | alisertib 0.053 | [2] -0.091 | gefitinib -0.051 | lapatinib 0.216 | crizotinib 0.051 | [3] 0.267 | duvelisib 0.011 | gandotinib -0.115 | tozasertib -0.017 | doramapimod 0.025 | [4] -0.097

NOCT (UniProt Q9UK39)
UniProt Q9UK39, sequence (Q9UK39 whole entry, looked up): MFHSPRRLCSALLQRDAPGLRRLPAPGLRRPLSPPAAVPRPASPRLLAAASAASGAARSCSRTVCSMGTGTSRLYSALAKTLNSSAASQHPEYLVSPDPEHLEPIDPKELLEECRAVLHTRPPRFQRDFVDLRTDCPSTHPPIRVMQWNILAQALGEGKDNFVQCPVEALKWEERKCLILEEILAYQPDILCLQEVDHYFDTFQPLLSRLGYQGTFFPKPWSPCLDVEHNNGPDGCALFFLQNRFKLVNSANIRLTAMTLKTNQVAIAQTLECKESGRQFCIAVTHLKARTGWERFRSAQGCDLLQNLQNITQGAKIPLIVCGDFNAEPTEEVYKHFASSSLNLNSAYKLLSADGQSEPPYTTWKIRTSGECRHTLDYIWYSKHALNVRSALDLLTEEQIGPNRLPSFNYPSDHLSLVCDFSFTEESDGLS
inactive: Tubastatin A 0.012 | [5] 0.159 | [6] 0.042 | encorafenib 0.046 | [1] -0.01 | alisertib 0.009 | [2] -0.144 | gefitinib -0.088 | lapatinib -0.025 | crizotinib 0.024 | duvelisib 0.039 | tozasertib 0.111 | doramapimod 0.063

P2RY1 (UniProt P47900)
UniProt P47900, sequence (P47900 whole entry, looked up): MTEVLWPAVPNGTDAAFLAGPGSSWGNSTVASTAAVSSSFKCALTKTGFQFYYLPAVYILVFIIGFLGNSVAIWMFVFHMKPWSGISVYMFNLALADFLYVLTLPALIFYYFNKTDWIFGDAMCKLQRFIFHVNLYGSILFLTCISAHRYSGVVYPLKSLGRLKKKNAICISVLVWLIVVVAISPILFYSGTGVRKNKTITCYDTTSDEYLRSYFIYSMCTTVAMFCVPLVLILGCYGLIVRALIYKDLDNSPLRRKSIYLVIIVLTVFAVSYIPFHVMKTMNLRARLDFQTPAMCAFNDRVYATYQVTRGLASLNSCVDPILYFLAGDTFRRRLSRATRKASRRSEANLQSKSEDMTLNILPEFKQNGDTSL
active: pictilisib -0.444
inactive: alvocidib -0.025 | Tubastatin A 0.06 | [5] -0.077 | [6] -0.013 | encorafenib 0.054 | [1] 0.057 | [2] -0.068 | lapatinib -0.091 | [3] -0.02 | duvelisib 0.092 | gandotinib 0.012 | tozasertib 0.1 | bafetinib 0.021 | [4] 0.007

MYBL2 (UniProt P10244)
inactive: alvocidib 0 | Tubastatin A -0.15 | [5] 0.045 | defactinib 0.113 | [6] -0.016 | encorafenib 0.088 | [1] -0.023 | crizotinib -0.018 | [3] 0.181 | duvelisib -0.011 | gandotinib -0.286 | tozasertib 0.001 | doramapimod 0.017 | [4] -0.184

NTMT1 (UniProt S4R338)
inactive: [2] 0.045 | lapatinib 0.082

ORC1 (UniProt Q13415)
inactive: encorafenib 0.018 | [1] -0.188 | tozasertib 0.023

MYO9A isoform 4 (UniProt B2RTY4)
inactive: alvocidib 0.034 | Tubastatin A -0.077 | [5] -0.013 | defactinib -0.026 | [6] 0.015 | alisertib -0.035 | [2] 0.04 | gefitinib 0.009 | lapatinib -0.027 | pictilisib 0.022 | crizotinib -0.03 | [3] -0.014 | duvelisib -0.019 | gandotinib -0.044 | doramapimod 0.005 | bafetinib -0.103 | [4] 0.036

NSA2 (UniProt O95478)
inactive: alvocidib -0.291 | Tubastatin A -0.181 | [5] -0.017 | defactinib 0.058 | [6] 0.066 | encorafenib -0.184 | [1] -0.086 | alisertib -0.14 | [2] -0.012 | gefitinib 0.056 | lapatinib 0.014 | pictilisib -0.088 | [3] -0.036 | duvelisib -0.055 | gandotinib 0.159 | tozasertib -0.086 | bafetinib 0.064 | [4] 0.221

NUDT5 (UniProt C9JYY9)
inactive: [5] 0.026 | encorafenib 0.066 | [1] -0.029 | alisertib -0.092 | gefitinib -0.075 | tozasertib 0.004

NR3C1 isoform 3 (UniProt P04150)
inactive: alvocidib -0.004 | Tubastatin A -0.088 | [5] 0.048 | defactinib 0.021 | [6] -0.093 | encorafenib 0.05 | [1] 0.029 | alisertib 0.045 | [2] -0.001 | gefitinib 0.013 | pictilisib -0.26 | crizotinib 0.012 | [3] 0.057 | duvelisib 0.046 | gandotinib -0.091 | tozasertib 0.012 | doramapimod -0.005 | bafetinib -0.027 | [4] 0.073

MYO10 (UniProt Q9HD67)
UniProt Q9HD67, sequence (Q9HD67 whole entry, looked up): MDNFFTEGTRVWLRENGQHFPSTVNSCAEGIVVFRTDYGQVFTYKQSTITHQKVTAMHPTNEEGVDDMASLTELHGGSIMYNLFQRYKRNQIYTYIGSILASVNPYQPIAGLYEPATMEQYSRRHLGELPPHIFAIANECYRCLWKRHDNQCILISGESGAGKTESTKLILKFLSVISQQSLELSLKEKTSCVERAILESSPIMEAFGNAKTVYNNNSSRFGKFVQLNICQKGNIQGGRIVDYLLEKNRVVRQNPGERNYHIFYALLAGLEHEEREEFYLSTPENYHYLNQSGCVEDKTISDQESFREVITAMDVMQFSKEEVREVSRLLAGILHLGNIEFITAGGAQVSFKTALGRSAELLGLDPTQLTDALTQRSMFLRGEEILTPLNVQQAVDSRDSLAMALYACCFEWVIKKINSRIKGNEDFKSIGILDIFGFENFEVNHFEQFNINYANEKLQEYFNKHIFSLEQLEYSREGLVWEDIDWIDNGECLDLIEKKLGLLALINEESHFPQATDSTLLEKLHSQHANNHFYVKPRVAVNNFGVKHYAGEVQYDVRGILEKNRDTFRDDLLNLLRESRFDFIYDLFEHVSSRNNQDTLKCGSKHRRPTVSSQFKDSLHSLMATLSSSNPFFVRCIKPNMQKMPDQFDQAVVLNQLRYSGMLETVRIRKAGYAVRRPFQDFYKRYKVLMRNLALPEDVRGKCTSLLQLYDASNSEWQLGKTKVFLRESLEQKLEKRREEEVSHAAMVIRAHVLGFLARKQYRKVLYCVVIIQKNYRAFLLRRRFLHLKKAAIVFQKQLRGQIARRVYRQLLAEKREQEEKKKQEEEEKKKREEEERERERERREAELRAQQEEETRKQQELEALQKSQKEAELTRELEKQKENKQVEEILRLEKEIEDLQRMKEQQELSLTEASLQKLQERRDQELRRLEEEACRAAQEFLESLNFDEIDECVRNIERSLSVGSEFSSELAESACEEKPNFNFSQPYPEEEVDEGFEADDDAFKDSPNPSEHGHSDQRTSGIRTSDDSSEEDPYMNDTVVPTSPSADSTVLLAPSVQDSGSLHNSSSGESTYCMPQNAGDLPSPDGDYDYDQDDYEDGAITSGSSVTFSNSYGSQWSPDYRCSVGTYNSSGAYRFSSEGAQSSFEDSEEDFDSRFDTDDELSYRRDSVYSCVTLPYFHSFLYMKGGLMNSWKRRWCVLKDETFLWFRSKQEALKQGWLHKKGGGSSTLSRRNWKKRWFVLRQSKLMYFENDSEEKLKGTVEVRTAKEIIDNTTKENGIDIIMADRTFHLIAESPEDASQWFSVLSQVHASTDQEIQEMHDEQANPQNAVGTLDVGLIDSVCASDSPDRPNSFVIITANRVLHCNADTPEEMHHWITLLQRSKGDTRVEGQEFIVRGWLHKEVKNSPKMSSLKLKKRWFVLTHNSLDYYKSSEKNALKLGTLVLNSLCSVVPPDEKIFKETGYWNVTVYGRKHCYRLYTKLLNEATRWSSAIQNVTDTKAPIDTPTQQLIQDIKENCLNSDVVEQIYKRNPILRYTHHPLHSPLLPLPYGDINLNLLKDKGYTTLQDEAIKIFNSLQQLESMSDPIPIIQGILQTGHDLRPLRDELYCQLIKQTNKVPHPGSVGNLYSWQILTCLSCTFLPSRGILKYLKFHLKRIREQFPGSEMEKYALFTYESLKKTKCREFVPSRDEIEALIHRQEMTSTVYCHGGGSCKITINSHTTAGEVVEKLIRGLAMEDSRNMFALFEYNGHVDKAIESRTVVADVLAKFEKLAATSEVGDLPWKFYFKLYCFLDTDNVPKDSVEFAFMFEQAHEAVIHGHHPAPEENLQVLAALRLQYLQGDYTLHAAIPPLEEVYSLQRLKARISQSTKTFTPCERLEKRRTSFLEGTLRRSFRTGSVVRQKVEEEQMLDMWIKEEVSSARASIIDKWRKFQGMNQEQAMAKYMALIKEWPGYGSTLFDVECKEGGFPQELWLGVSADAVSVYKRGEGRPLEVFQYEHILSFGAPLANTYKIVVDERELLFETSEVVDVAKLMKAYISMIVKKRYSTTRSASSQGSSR
active: [3] 0.696
inactive: alvocidib 0.048 | Tubastatin A 0.211 | [5] -0.012 | defactinib -0.106 | alisertib 0.021 | gefitinib 0.087 | pictilisib 0.076 | crizotinib -0.042 | gandotinib -0.016 | doramapimod -0.321 | bafetinib -0.456 | [4] -0.029

NAA16 (UniProt Q6N069)
inactive: Tubastatin A -0.097 | defactinib 0.086 | [6] -0.05 | encorafenib 0.062 | [1] 0.169 | alisertib 0.11 | [2] -0.03 | gefitinib 0.142 | lapatinib 0.048 | pictilisib -0.108 | duvelisib 0.029 | tozasertib -0.016 | bafetinib 0.022

NUDT6 (UniProt P53370)
UniProt P53370, sequence (P53370 whole entry, looked up): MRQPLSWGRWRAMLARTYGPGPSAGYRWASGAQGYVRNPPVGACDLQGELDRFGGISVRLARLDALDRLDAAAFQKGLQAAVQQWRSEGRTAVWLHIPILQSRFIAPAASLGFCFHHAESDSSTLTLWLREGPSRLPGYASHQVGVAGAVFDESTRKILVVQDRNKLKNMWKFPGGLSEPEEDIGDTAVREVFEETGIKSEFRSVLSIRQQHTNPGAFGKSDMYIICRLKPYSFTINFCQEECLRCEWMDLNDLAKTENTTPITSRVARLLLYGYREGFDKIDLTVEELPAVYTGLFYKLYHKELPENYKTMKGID
inactive: Tubastatin A 0.042 | [5] 0.154 | defactinib -0.002 | [6] -0.024 | encorafenib -0.021 | [1] -0.015 | crizotinib 0.051 | duvelisib -0.034 | tozasertib 0.132 | doramapimod -0.073

PARD3B (UniProt Q8TEW8)
UniProt Q8TEW8, sequence (Q8TEW8 whole entry, looked up): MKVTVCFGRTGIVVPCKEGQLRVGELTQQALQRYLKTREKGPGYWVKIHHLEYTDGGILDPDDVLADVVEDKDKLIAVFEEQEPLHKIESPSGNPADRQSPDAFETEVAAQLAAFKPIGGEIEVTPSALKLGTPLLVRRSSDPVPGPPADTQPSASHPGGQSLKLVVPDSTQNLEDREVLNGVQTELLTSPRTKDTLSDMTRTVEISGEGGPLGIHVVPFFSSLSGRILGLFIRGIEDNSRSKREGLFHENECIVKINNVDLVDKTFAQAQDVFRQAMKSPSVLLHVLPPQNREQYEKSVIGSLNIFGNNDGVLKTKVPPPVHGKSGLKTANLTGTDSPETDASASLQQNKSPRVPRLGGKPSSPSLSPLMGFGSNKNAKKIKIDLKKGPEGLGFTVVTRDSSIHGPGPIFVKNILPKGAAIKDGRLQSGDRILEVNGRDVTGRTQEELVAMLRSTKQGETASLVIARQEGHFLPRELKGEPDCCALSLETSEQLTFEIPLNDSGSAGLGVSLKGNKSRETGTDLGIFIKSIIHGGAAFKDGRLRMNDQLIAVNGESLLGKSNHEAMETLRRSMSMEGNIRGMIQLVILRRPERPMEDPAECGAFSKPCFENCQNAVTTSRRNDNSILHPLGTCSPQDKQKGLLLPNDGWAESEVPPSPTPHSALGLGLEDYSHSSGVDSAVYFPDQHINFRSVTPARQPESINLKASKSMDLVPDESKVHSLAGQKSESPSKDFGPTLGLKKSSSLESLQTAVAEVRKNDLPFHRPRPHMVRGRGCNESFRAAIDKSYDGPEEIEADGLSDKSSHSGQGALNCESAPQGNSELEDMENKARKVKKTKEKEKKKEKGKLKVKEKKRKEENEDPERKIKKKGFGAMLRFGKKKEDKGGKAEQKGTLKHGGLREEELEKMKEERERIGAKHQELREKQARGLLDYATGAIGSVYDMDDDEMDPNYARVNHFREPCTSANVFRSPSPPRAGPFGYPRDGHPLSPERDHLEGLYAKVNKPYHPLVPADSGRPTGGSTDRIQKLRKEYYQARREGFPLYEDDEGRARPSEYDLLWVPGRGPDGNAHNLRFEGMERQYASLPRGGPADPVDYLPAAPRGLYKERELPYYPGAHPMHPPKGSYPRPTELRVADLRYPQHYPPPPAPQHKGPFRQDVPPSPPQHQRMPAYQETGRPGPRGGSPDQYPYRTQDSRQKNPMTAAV
inactive: alvocidib -0.125 | [5] 0.005 | [6] 0.093 | [3] -0.197 | duvelisib 0.024 | gandotinib 0.074 | [4] 0.042
